According to ChEMBL document CHEMBL4888484, “Replenishing the malaria drug discovery pipeline: Screening and hit evaluation of the MMV Hit Generation Library 1 (HGL1) against asexual blood stage Plasmodium falciparum ,using a nano luciferase reporter read-out” (2022):
About 410 (8.5%) of roughly 4,800 compounds showed an effect of 50% or more. This is one part of a sample in which strong results are shown more often than they occur.

These compounds were tested on Plasmodium falciparum (assay: Confirmatory screen in NF54 pLDH assay, in single point, at 2uM, 72h). Conditions: timepoint 72 hour.
Type: functional, Erythrocyte

SMILES | % Inhibition [%]
O=c1[nH]c(=O)n(Cc2nc(-c3ccco3)no2)cc1Cl | 3
O=C1C[C@H](c2nc3cc(Cl)ccc3o2)CN1c1ccc(F)cc1 | -13
CC1CCC2C(CCC(C)N2C(=O)c2cc3nc4c(c(C(F)(F)F)n3n2)CCc2ccccc2-4)C1 (stereo unspecified) | 1
CC(C)c1ccc(NC(=O)CCC(=O)N2CCc3ccccc3C2)cc1 | 9
CCOc1ccc(C(=O)N2CCN(c3nnc4ccccn34)CC2)cc1 | 8
CC(C)N(CC(=O)Nc1nccs1)Cc1ccccn1 | 59
CCn1ncc(-c2cc(C(F)(F)F)c3c(C(C)C)nn(-c4ccc(F)cc4)c3n2)c1C | -1
CN1CCC(N2CCN(Cc3ccc4cc(O)ccc4c3)CC2)CC1 | 92
COCc1c(C(=O)N2CCC[C@@H]2CCc2ncc(C)n2C(C)C)noc1C | 13
O=C(NC1CCCNC1=O)NC1CCCC1c1ccc(Cl)cc1 (stereo unspecified) | 10
Fc1ccc(C2=C[C@@H](c3ccc(Cl)cc3)N3N=C(c4ccc(Cl)cc4)NC3=N2)cc1 | 97
C[C@H]1Cc2cc(C(=O)NCc3nc(C(F)(F)F)n[nH]3)ccc2O1 | 10
Cc1ccc2nc3c(c(N)c2c1)CCCCN3C | -20
O=C(N[C@@H]1CN(Cc2ccccn2)CCC[C@H]1O)c1ccc(OCc2ccccc2)cc1 | 42
O=C(C[C@H]1CCCN1c1ccnc(C2CC2)n1)c1ccco1 | 12
COc1ccc(C2=NN(C(C#N)c3cccc(OC)c3O)C(c3ccccc3)C2)cc1 (stereo unspecified) | 3
CCC(CC)C(=O)Nc1cccc(Cl)c1C | 4
O=C(CN1N=C(C(=O)Nc2ccccc2)CCC1=O)Nc1ccc(OC(F)(F)F)cc1 | -8
c1cn(C[C@@H]2CCCN2c2nc(C3CCCC3)ns2)nn1 | -8
CCOC(=O)CNc1ccc(F)c(Cl)c1 | -3
Cn1ccnc(N[C@@H](COc2ccccc2F)c2ccccc2)c1=O | 3
Cc1ccc(C)c(NC(=O)CC(=O)O)c1 | -8
CC(=O)N1CC[C@H](CC(=O)N(C)Cc2ccccc2)C1 | 0
Nc1c(-c2ccc(F)cc2)nsc1C(=O)NC1CCN(Cc2ccccc2)CC1 | 8
CN(C(=O)Cn1c(=O)n(-c2cc(F)cc(F)c2)c(=O)c2sccc21)c1ccccc1 | 9
COc1ccc(Nc2nnc(/C=C/c3ccccc3)c(=O)n2N)cc1 | 16

SMILES | % Inhibition [%]
COc1ccc(Cl)cc1C(=O)N(C1CCOCC1)[C@H]1CCCN(S(C)(=O)=O)C1 | -12
CC(C)(NC(=O)CC1(O)CCCCC1)C(=O)Nc1ccccc1 | 5
CCN(C[C@H]1CCCO1)C(=O)c1cnc(Cc2ccccc2)s1 | -15
CC(=O)Nc1cccc(NC(=O)Cn2c(=O)n(CCc3cccs3)c(=O)c3ccccc32)c1 | 10
Cc1c(-c2ccc(F)cc2)[nH]c2ccc(CNc3nccc(N(C)C)n3)cc12 | 50
Cc1c(NC(=O)c2n[nH]cc2Br)c(=O)n(-c2ccccc2)n1C | 7
CC(C)c1ccc2ncnc(N[C@H]3CCc4[nH]cnc4C3)c2c1 | 101
CC(C)C(=O)Nc1ccc(-c2cc(-c3ccc(NC(=O)C(C)C)cc3)nc(-c3ccncc3)n2)cc1 | 42
O=C(CCn1nc2ccccn2c1=O)N1CC(CC(F)F)C1 | 6
N#CCC(=O)NC1CCC(CC2CCC(NC(=O)CC#N)CC2)CC1 (stereo unspecified) | -2
O=C(NC(Cn1ccccc1=O)c1ccccc1)C1CCOC1 (stereo unspecified) | 7
Brc1ccc(Oc2ncc(CN3CCOCC3)s2)cc1 | 7
COc1ccc2[nH]c3c(c2c1)CC(C(=O)O)NC3c1ccc(OC)c(CN2CCN(c3ccccc3F)CC2)c1 (stereo unspecified) | 72
O=C(CN1CCN(Cc2ccc(F)cc2)C1=O)NC1CCCCCCC1 | 0
Clc1ccc(COc2ccc(CNC3CCCCC3)cc2Br)cc1 | -12
Cc1cc(NC(=O)C(=O)NC2CC(C)CC(C)(C)C2)n(-c2nc3c(c(=O)[nH]2)CCC3)n1 (stereo unspecified) | 84
c1cc(-c2nc3cc4ccccc4cc3[nH]2)nc(-c2nc3cc4ccccc4cc3[nH]2)c1 | 97
O=c1cc(-c2ccccc2)n(S(=O)(=O)c2ccccc2)o1 | -7
Nc1ccccc1-c1nc(Nc2ncccn2)n[nH]1 | 7
CC(C)(C)OC(=O)Cn1cc(CO)nn1 | 10
O=C(NC1=NN2C(=NC(c3ccc(Cl)cc3)=C[C@H]2c2ccc(F)cc2)N1)c1ccc(Cl)cc1 | 13
CCOc1cc(CNC2CCCCC2)cc(Cl)c1OCc1ccc(C)cc1 | -4
CN(C(=O)c1n[nH]c2c1CCC2)[C@H]1CCCc2c1cnn2C | -4
COc1cccc(CNC(C)(C)C)c1OCC(=O)NC(C)(C)C | -4
Cc1ccc(C2=C[C@@H](c3ccc(Cl)cc3)n3nc(NC(=O)c4ccccc4)nc3N2)cc1 | 90
